High-throughput results (PubChem BioAssay)
Pf Dd2 inh: inhibitors of Plasmodium falciparum Dd2 growth; hit rate 4.3% among 120,000; Potency, µM (doses to about 28.9 µM), inactives show at the top dose activity, negative = inhibition, most hits filed as inhibitors; P. falciparum Dd2 growth, SYBR Green, 72 h; active = well fitted inhibition curve with a large enough effect;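 note: plate controls were DMSO vehicle for no effect and reference drug for full effect; nearly all actives have a fitted effect of over 65% in size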
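Infected erythrocytes (Dd2, 0.3% parasitemia, 2.5% hematocrit final) are added to compound in RPMI-1640/Albumax II medium, grown 72 h at 37C in low oxygen, then lysed with saponin/Triton-X containing SYBR Green and read by fluorescence.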
* = called active by the depositor; i = inactive; [ ] = remark or other dose. The entries come from a sample that favours hits as a whole. Potency is the fitted concentration of half-maximal effect.

SMILES	Pf Dd2 inh
O=C(COCC1CCCO1)N1CCc2onc(-c3ccc4c(c3)OCO4)c2C1 (stereo not drawn)	-10.4%
CNc1nccc(N2CCC(CC(=O)N3CCN(CCC#N)CC3)CC2)n1	-8.5%
COc1ccc(-c2cc(N3CCCC(NC(=O)c4cc(C)ccc4C)C3)n[nH]2)cc1 (stereo not drawn)	-6.5%
Cc1cccc(N2CCN(C(=O)c3cnn(-c4ccccc4)c3C3CCN(C(=O)OC(C)(C)C)CC3)CC2)c1C	10µM*
Cc1ccc(-n2c(=O)c3ccc(C(=O)NCc4ccccc4Cl)cc3n(CC(N)=O)c2=O)cc1	22.5%
CN(Cc1cccc2[nH]ccc12)C1CCc2nn(CC3CC3)c(=O)n2CC1 (stereo not drawn)	-22.5%
COc1ccc(C(=O)c2sc(Nc3ccccc3)nc2N)cc1	8.91µM*
CCC(C)C(=O)N1CCc2[nH]nc(C(=O)NCCCc3ccccc3)c2C1 (stereo not drawn)	i
COCCNC(=O)[C@H]1C[C@H](Oc2cccnc2)CN1C(=O)NCc1ccccc1	-8.6%
CCN(CC)c1cc(C)c2cc(NC(=O)c3cccc(OC)c3)ccc2n1	i
CC1(C)[C@H](Cc2cc(CN3CCN(c4ccccc4)CC3)on2)C[C@@H]1NC(=O)Nc1ccc(F)cc1	i
COc1ccc(-c2nn(-c3ccccc3C)cc2CN2CCN(C)C(=O)[C@@H]2C)cc1F	i
COc1ccc(C(C)NC(=O)c2noc(-c3ccc[nH]c3=O)n2)cc1OC (stereo not drawn)	-22.0%
COc1ccc(-c2n[nH]c3c2CC(=O)N(Cc2ccccn2)C3)cc1F	-15.8%[44.1 µM]
Cc1ccc([C@H]2CN(C(=O)c3[nH]nc(N)c3-c3ccccc3)C[C@@H]2N)o1	6.5%
CC1Oc2ccc(NC(=O)c3ccc(F)cc3F)cc2CN(Cc2ccccc2Cl)C1=O (stereo not drawn)	i
O=c1[nH]c2ccccc2n1C1CCN(c2nccc(-c3cccnc3)n2)CC1	11.2µM*
COc1ccc(CN2C[C@H]3CN(Cc4cccc(C)n4)CCN3C2=O)cc1	-15.7%[44.1 µM]
CS(=O)(=O)N1C[C@H]2CCN(Cc3ccc(F)cc3F)C[C@H]21	i
COCCCn1c(C)cnc1C1CCN(S(=O)(=O)c2ccccc2)C1 (stereo not drawn)	i
CC(C)N1CC2CCC(C1)N2S(=O)(=O)C1CC1	-6.6%[44.1 µM]
Cc1oc2c(c1C(=O)NC1CCOC3(CCOCC3)C1)C(=O)CCC2 (stereo not drawn)	21.0%
CN(Cc1ccccc1)Cc1ccccc1OCC(O)CN1CCCCC1 (stereo not drawn)	0.794µM*
Cc1cnc(CCN)n1C1CC1	9.3%
Cn1ncc(N2CCC(C(=O)Nc3ccccc3CCc3ccccn3)C2)cc1=O (stereo not drawn)	-16.4%
SMILES	Pf Dd2 inh
CC(C)c1ccc(OCC(=O)Nc2cc(-c3nc4ncccc4o3)ccc2Cl)cc1	-11.4%
CCOC(=O)c1c(NC(=O)CSc2cn(CCNC(=O)c3ccccc3OC)c3ccccc23)sc2c1CCC2	11.2µM*
Cc1nn(C)c(C)c1S(=O)(=O)N1CCC2(CC1)CC(Cc1cccc(F)c1)CCO2 (stereo not drawn)	-25.0%
COCCNC(=O)c1cc(-c2ccc(OC)cc2)nc2c1c(C)nn2-c1ccccc1	-29.9%
COc1ccccc1N1CCN(C(=O)c2c(C)oc3ncn(CC(C)C)c(=O)c23)CC1	8.4%
COCC(=O)NC1CCC12CCN(C(=O)c1ccc3ccccc3n1)CC2 (stereo not drawn)	i
CN(C)C[C@@H]1CN(c2ccncn2)C[C@H]1NC(=O)Cc1cccs1	0.4%
CCC(CC)C(=O)NC[C@@H]1C=C(C)[C@H](Cc2nc3ccccc3n2C)C[C@H]1C(C)C	11.2µM*
CN(C)c1ncnc2sc3c(c12)CCN(Cc1ccncc1)C3	i
CN1C(=O)C2(CCN(C(=O)Nc3ccccc3F)C2)c2ccccc21 (stereo not drawn)	i
O=C1CCN(Cc2cccc(F)c2)CCCCCCN1	-18.7%
O=C1NCCCCCCN(C(=O)c2ccco2)[C@H]2CCCC[C@@H]12	-1.5%
COc1cccc(CN[C@@H]2CCC[C@@H](C(=O)NC3CCOCC3)CC(=O)N(C)C2)c1	1.4%[44.1 µM]
Cc1ccc(CCN2CCCCC23Cc2ccccc2CN([S+](C)(=O)[O-])C3)cc1 (stereo not drawn)	10µM*
COC(=O)c1ccccc1NC(=O)CSc1nc(-c2ccccc2)cc(C(F)(F)F)n1	2.82µM*
COc1ccc(NC(=O)N2CCc3c(C(=O)NCCN4CCCCCC4)cccc32)cc1	2.82µM*
CC(C)NC(=O)N1CC2ON=C(C(=O)NCCc3ccc(Cl)cc3)C2C1 (stereo not drawn)	-6.3%
COC(=O)Cn1c(SCCOc2ccccc2Cl)nc2ccccc21	22.4%
O=C(Nc1ccc(Oc2ccccc2)cc1)N[C@H]1CO[C@H]2[C@@H]1OC[C@@H]2n1cc(-c2ccccn2)nn1	-21.9%
Cc1ccc(NC(=O)CSc2nc(-c3ccc(F)cc3)nc3c2Cc2c(CO)cnc(C)c2O3)cc1C	9.4%
N#CCn1nc2n(c1=O)CCN(C(=O)Cc1ccsc1)CC2	-3.3%
CN1CCCC1c1nc(C2CN(C(=O)c3ccn[nH]3)C2)no1 (stereo not drawn)	21.7%
CC1=NOC2(CCN(C(=O)c3ccccc3)CC2)C1	12.8%[44.1 µM]
Cc1cccc(-c2noc([C@@H]3Cc4nc[nH]c4CN3C(=O)C3CCCCC3)n2)c1	-12.3%[44.1 µM]
CCOC(=O)c1c(C)[nH]c(C)c1S(=O)(=O)NCC(=O)N1CCN(c2ccccc2F)CC1	i
SMILES	Pf Dd2 inh
COC(=O)N1CCCC(c2nn(-c3ccc(F)cc3)c(=O)[nH]2)C1 (stereo not drawn)	i
CCN1C(=O)C2(CCN(S(=O)(=O)c3cccc(C(F)(F)F)c3)CC2)c2ccccc21	23.5%
COc1ccc(S(=O)(=O)c2cn(C)c3cc(N4CCCCCC4)c(F)cc3c2=O)cc1	8.91µM*
COc1ccc(N2CCN(c3nc(C(=O)NCc4ccccc4C)cs3)CC2)cc1	8.91µM*
Cc1cccc(-c2ccc3c(c2)C(=O)N2CC[C@H](NS(=O)(=O)c4cccs4)[C@H]2C(=O)N3)c1C	10µM*
CC(C)c1noc(-c2cn(C3CCN(C(=O)c4cccc(Br)c4)C3)nn2)n1 (stereo not drawn)	-7.8%
O=C(c1ccc2[nH]ccc2c1)N1CCC(n2cc(-c3nc(-c4ccccc4)no3)nn2)C1 (stereo not drawn)	-3.8%
COC(=O)C1CCN([C@H]2[C@@H]3OC[C@@H](O3)[C@@H](NC(=O)Nc3ccc(F)cc3)[C@@H]2O)CC1	13.2%[44.1 µM]
Cc1cc(Nc2cccc(Cl)c2)nc2ccc(NC(=O)c3ccc(F)cc3Cl)cc12	-7.8%
COc1cc(OC)cc(C(=O)NC2CCN(c3cc(C(F)(F)F)ncn3)CC2)c1	i
O=S1(=O)CCN(Cc2cn(C[C@H]3C[C@@H](NCc4ccc(F)cc4)[C@H](O)[C@@H]3O)nn2)CC1	17.5%
O=C(C1CCC1)N1CCCC(Cc2nc(C3CCOCC3)no2)C1 (stereo not drawn)	31.7%
Cc1noc2ncnc(N3CCCC(C(=O)NCCC(C)C)C3)c12 (stereo not drawn)	-15.3%
CCc1ccc(S(=O)(=O)c2cn(C)c3cc(OC)c(OC)cc3c2=O)cc1	i
Cc1nnc(N2CCC(C(=O)NC3CCCCC3)CC2)c2nn(-c3ccccc3)c(C)c12	42.2%
O=C(C1CCCCC1)N1CCC2(COc3ncccc3S(=O)(=O)N2)C1 (stereo not drawn)	-9.4%
COCC(=O)N(C)C1CCCc2ccccc21 (stereo not drawn)	-22.6%[44.1 µM]
COc1ccc(NC(=O)c2cc(CN3CCCC3)on2)cc1Cl	458.2%[5.79 µM]
COc1cccc(CC(=O)N2CCC(CC(=O)NCc3ccccc3)C2)c1 (stereo not drawn)	i
